Rows were chosen to be rich in hits. Some 1.2% of all compounds tested hit in one or more screens of this group.
HTT cytoprotect – protects HTT-Q103 PC12 cells, measured by ATP | Potency, µM (series often up to 56.4 µM), actives largely listed as activators | 0.14% of 230,000 active | PC12 HTT-Q103 induced, cytoprotection, ATP luminescence, 40 h; note: nearly all actives have a fitted effect of over 45% in size
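Cells were plated at 1500 per well in phenol red-free DMEM with 5% equine and 5% calf serum. Tebufenozide (100 nM final) and compounds were added, then ATPlite reagent, and luminescence was read.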
HttQ103 aggreg – reduces HttQ103-GFP aggregates in PC12 cells; AID 1688; 1.1% of 220,000 active; Potency, µM (top dose mostly 46.1 µM), usual class: inhibitors; PC12 HttQ103-GFP aggregates, Acumen cytometry, 40 h; note: nearly all actives have a fitted effect of over 60% in size
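Inducible Q103 Huntingtin exon 1–GFP PC12 line, 1500 cells/well in phenol red free DMEM with 5% equine and 5% calf serum. Tebufenozide 100 nM induced expression; compounds titrated; aggregates quantified by cytometry.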
ERK EGF block – EGF-driven ERK pathway inhibition | Potency, µM (doses to about 11.5 µM), usual class: inhibitors | AID 1454 | HEK293-V1b, EGF-stimulated phospho-ERK AlphaScreen | 0.41% of 130,000 active; note: nearly all actives have a fitted effect of over 55% in size
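HEK293 cells stably expressing V1b receptor, serum-reduced (1% FBS) overnight, pretreated 30 min with compound, then stimulated 5 min with 25 nM EGF; phospho-ERK detected by AlphaScreen SureFire. AC50 from Hill fits, normalized to DMSO and EGF.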
aGal spleen mod – alpha-galactosidase A (human) modulation. P06280. human spleen homogenate, 4MU-alpha-Gal fluorescence, 40 min. Potency, µM (titrated, usually from 80 µM), usual class: inhibitors. 0.008% of 240,000 active. AID 2107
Target sequence (P06280 32-429 limits assumed): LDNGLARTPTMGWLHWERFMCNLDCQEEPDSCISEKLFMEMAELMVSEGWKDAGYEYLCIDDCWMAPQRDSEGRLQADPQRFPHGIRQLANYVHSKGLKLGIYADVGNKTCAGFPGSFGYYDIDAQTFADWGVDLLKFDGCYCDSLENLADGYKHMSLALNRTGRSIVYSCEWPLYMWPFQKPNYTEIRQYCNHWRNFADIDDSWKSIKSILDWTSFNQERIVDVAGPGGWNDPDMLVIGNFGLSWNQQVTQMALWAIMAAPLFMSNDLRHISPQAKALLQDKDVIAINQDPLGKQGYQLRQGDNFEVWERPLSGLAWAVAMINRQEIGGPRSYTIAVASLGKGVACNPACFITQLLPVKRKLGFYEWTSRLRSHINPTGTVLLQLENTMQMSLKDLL
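Human spleen homogenate (1 ug) was the enzyme source, with 4-methylumbelliferyl-alpha-D-galactopyranoside (1 mM final) in pH 5.0 citrate buffer with 0.01% Tween-20. Compounds were titrated; after 40 min at 37C, NaOH/glycine stop, 4-MU fluorescence read; AC50 from Hill fits.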
GLA inh pH 4.5 – inhibitors of human alpha-galactosidase A at pH 4.5 | purified enzyme, 4-MU-alpha-Gal fluorescence, pH 4.5 | activity change, negative = inhibition, % at 105 µM | 230,000 tested, under 10 active
A number is an active result; [ ] = another dose, or the depositor's remark. Calls come from the whole dose curve; as a rule, active = well fitted curve in the direction sought with a large enough effect; inconclusive = small, poorly fitted or top-dose-only effect, or another doubt; inactive = no such curve, though single readings can be large; an effect the other way counts as inactive or inconclusive.

Screening CCOc1ccc(-n2c(-c3ccccc3)c[n+]3c2CCC3)cc1 returned HTT cytoprotect inactive[10 µM], HttQ103 aggreg 6.31µM, ERK EGF block inactive, aGal spleen mod inactive and GLA inh pH 4.5 inactive.
For Nc1ccc2cc3ccc(N)cc3nc2c1 the results were HTT cytoprotect inactive and HttQ103 aggreg 12.6µM.
For CCCC(CCC)=NNc1ccc(S(=O)(=O)Nc2ccccc2OC)cc1[N+](=O)[O-] the results were HttQ103 aggreg inactive, ERK EGF block 14µM, aGal spleen mod inactive and GLA inh pH 4.5 inactive.
For Cc1ccc([N+](=O)[O-])cc1S(=O)(=O)N(C(=O)c1ccncc1)c1ccc2oc3c(c2c1)CCCC3 the results were HTT cytoprotect inactive[10 µM], HttQ103 aggreg 17.8µM, ERK EGF block inactive, aGal spleen mod inactive and GLA inh pH 4.5 inactive.
`N#CCCn1c(=O)c(-c2ccc(Cl)cc2)nc2cnc(Oc3cccc(Cl)c3)nc21` gave HTT cytoprotect inactive, ERK EGF block inactive and aGal spleen mod inactive.
CCCCCc1cc(O)c2c(C)cc(=O)oc2c1 was read as HTT cytoprotect inactive[10 µM], HttQ103 aggreg 25µM, aGal spleen mod inactive and GLA inh pH 4.5 inactive.
CC(C)(C)c1nnc(N/N=C/c2cc(Br)ccc2O)n(N)c1=O was read as HTT cytoprotect inactive[10 µM], HttQ103 aggreg 13µM, ERK EGF block inconclusive, aGal spleen mod inactive and GLA inh pH 4.5 inactive.
CCCCCCCCCCCCCCCC[n+]1cccc2ccccc21 was read as HTT cytoprotect inactive[10 µM], HttQ103 aggreg 7.9µM, ERK EGF block inconclusive, aGal spleen mod inactive and GLA inh pH 4.5 inactive.
For Cn1nc(C(F)(F)F)c(/C=N/OC(=O)c2ccccc2Cl)c1SCc1ccccc1Cl the results were HTT cytoprotect inactive[10 µM], HttQ103 aggreg 10µM, aGal spleen mod inactive and GLA inh pH 4.5 inactive.
Screening COc1ccc2cc1Oc1ccc(cc1)CC1c3c(cc4c(c3Oc3cc5c(cc3OC)CCN(C)C5C2)OCO4)CCN1C (centres undefined) returned HTT cytoprotect inactive, HttQ103 aggreg inactive, ERK EGF block inconclusive, aGal spleen mod inactive and GLA inh pH 4.5 inactive.
Screening CCNc1ncc2nc(-c3ccccc3)c(=O)n(CCc3ccccc3)c2n1 returned HTT cytoprotect inactive, ERK EGF block inactive and aGal spleen mod inactive.
Screening NC(=O)c1cc2ccc(O)cc2oc1=Nc1ccccc1 returned HTT cytoprotect inactive, HttQ103 aggreg 7.08µM, aGal spleen mod inconclusive and GLA inh pH 4.5 inactive.
`CN(C)S(=O)(=O)N1CCN(CC(O)COc2ccc3cc(Br)ccc3c2)CC1` (centres undefined) gave HTT cytoprotect inactive[0.074 µM], HttQ103 aggreg 11.2µM, aGal spleen mod inactive and GLA inh pH 4.5 inactive.
`Cc1c(C(=O)N2CCN(Cc3ccccc3)CC2)sc2ncnc(N3CCOCC3)c12` gave HTT cytoprotect inactive[10 µM], HttQ103 aggreg inactive, aGal spleen mod inactive and GLA inh pH 4.5 inactive.
CCCCCCCCCCCCCCCC(=O)N[C@@H](COP(=O)(O)O)C(=O)O was read as HTT cytoprotect inconclusive, ERK EGF block inactive, aGal spleen mod inactive and GLA inh pH 4.5 inactive.
Screening CC1(C)OC(=O)C=C[C@@]2(C)C1C[C@@H](O)[C@]1(C)C2CC[C@@]2(C)C(c3ccoc3)OC(=O)[C@H]3O[C@]321 (some centres undefined) returned HTT cytoprotect inactive, ERK EGF block inactive, aGal spleen mod inactive and GLA inh pH 4.5 inactive.
Screening Cc1cc(N2CCOCC2)c2c(N)c(Br)cc(C)c2n1 returned HTT cytoprotect inactive, HttQ103 aggreg 2µM, aGal spleen mod inactive and GLA inh pH 4.5 inactive.
`CCCCN(CC)CCNC(=O)c1cc2c(C)nc3ccccc3c2o1` gave HTT cytoprotect inactive, HttQ103 aggreg inactive, ERK EGF block inactive, aGal spleen mod inactive and GLA inh pH 4.5 inactive.
For O=C(c1cccc(S(=O)(=O)N2CCCCC2)c1)N1CCCCC1 the results were HTT cytoprotect inactive[10 µM], HttQ103 aggreg inactive, aGal spleen mod inactive and GLA inh pH 4.5 inactive.
Screening COc1ccc(Nc2nc(-c3ccc4c(c3)NC(=O)CO4)cs2)cc1 returned HTT cytoprotect inactive, HttQ103 aggreg inconclusive, ERK EGF block 20µM, aGal spleen mod inactive and GLA inh pH 4.5 inactive.
`Cc1ccc(Cn2cccc2/C=C2/C(=N)N3C=CSC3=NC2=O)cc1` gave HTT cytoprotect inconclusive, HttQ103 aggreg inactive, ERK EGF block inactive, aGal spleen mod inactive and GLA inh pH 4.5 inactive.
For O=C(CCCN1C(=O)c2cccc3cccc(c23)C1=O)N1CCN(c2ccccc2O)CC1 the results were HTT cytoprotect inactive[10 µM], HttQ103 aggreg inactive, ERK EGF block inactive, aGal spleen mod inactive and GLA inh pH 4.5 inactive.
COc1cccc(CNC(=O)c2cc3c(C)nc4ccccc4c3o2)c1 was read as HTT cytoprotect inactive, HttQ103 aggreg 10µM, aGal spleen mod inactive and GLA inh pH 4.5 inactive.
Screening CCc1c(C)nc2ncnn2c1Nc1ccc(C)c(C)c1 returned HTT cytoprotect inactive[10 µM], HttQ103 aggreg inconclusive, ERK EGF block 22µM, aGal spleen mod inactive and GLA inh pH 4.5 inactive.
Screening CCNc1ncc2nc(-c3cccs3)c(=O)n(CCc3ccccc3)c2n1 returned HTT cytoprotect 1.41µM and aGal spleen mod inactive.
Screening Cc1ccc(SCCNC(=O)c2ccc(C)c(S(=O)(=O)Nc3ccccc3C)c2)cc1 returned HTT cytoprotect inactive, HttQ103 aggreg 18µM, aGal spleen mod inactive and GLA inh pH 4.5 inactive.
`CS(=O)(=O)c1ccc(-c2nc(-c3ccc(F)cc3)c(-c3ccncc3)[nH]2)cc1` gave HTT cytoprotect inactive and aGal spleen mod inactive.
`CCN(CC)c1ccc(NC2=C(Cl)C(=O)c3ccccc3C2=O)cc1` gave HttQ103 aggreg inconclusive, ERK EGF block 10µM, aGal spleen mod inactive and GLA inh pH 4.5 inactive.
For COc1cc(OC)nc(-n2ncc(Br)c(Br)c2=O)n1 the results were HttQ103 aggreg 4.5µM, ERK EGF block inactive, aGal spleen mod inactive and GLA inh pH 4.5 inactive.
Screening Cc1ccnc(NC(c2ccsc2)c2ccc3ccc(C)nc3c2O)c1 (centres undefined) returned HTT cytoprotect inactive[1.9 µM], HttQ103 aggreg inactive[9.22 µM], ERK EGF block 31.6µM, aGal spleen mod inactive and GLA inh pH 4.5 inactive.
CC(=O)OC1CC2C(C)(C)C(=O)C3OC3[C@]2(C)C2CC[C@@]3(C)C(c4ccoc4)OC(=O)C4OC43[C@]12C (some centres undefined) was read as HTT cytoprotect inactive, ERK EGF block inactive, aGal spleen mod inactive and GLA inh pH 4.5 inactive.
Screening N#Cc1cc2sc3nnc(-c4ccncc4)n3c2cc1C#N returned HTT cytoprotect 13µM, aGal spleen mod inactive and GLA inh pH 4.5 inactive.
Screening CNc1ccc(C(=O)Oc2cc(O/N=[N+](\[O-])N(C)C)c([N+](=O)[O-])cc2[N+](=O)[O-])cc1 returned aGal spleen mod inactive.
COc1ccc(C(=O)C(CCC(CNC(C)(C)C)C(=O)c2ccc(OC)cc2)CNC(C)(C)C)cc1 (centres undefined) was read as HttQ103 aggreg 17.8µM, ERK EGF block inactive, aGal spleen mod inactive and GLA inh pH 4.5 inactive.

Screening data from PubChem.
